# Source: PubChem BioAssay AID1259310 (The Scripps Research Institute Molecular Screening Center, 2017)
# “And” between values parts separate entries of the source, which are not always exact repeats. Identical values can stand only once. Hit rate of the full screen: of about 650,000 compounds, about 850 (0.13%) were called active. What follows is part of a selection rich in actives, with near analogues and random picks from the rest. A number with no mark means an inactive call. No stated cut-off is given here; in the data, active means normalized activity above about 1.9%; inactive means the rest.
# Target: F-box/WD repeat-containing protein 7 (Homo sapiens) (UniProt Q969H0)
# Sequence (Q969H0 whole entry, looked up): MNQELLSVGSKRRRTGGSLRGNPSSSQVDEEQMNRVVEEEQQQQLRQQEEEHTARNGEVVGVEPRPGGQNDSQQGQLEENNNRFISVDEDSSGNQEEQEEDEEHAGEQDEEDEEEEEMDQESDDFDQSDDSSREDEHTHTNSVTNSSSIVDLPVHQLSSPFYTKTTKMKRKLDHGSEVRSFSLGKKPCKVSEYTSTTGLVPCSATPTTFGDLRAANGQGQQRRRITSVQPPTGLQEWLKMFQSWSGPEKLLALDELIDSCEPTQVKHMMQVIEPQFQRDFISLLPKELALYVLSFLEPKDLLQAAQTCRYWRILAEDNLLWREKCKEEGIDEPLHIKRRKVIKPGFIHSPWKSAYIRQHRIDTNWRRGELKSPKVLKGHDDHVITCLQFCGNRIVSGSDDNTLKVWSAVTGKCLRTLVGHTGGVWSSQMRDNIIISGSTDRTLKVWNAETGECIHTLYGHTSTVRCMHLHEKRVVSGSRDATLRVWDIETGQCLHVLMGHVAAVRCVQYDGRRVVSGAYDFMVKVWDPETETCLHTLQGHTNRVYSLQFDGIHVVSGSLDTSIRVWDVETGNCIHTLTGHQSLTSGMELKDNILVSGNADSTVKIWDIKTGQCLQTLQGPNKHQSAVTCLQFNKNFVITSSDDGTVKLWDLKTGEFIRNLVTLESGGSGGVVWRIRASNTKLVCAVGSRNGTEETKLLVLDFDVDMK
# Test: FBW7 E3 ligase activators, primary screen, biochemical, AlphaScreen, human (AID 1259310);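 further: purified mutant Fbw7 with reduced substrate affinity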
# Conditions: AlphaScreen FBW7–phospho-cyclin E peptide binding, activator screen; at 26.1 µM; active compounds read high
row,Compound,normalized activity (activation)
1,COc1ccccc1NS(=O)(=O)c1cccc(NC(=O)c2cc(=O)[nH]c(=O)[nH]2)c1,-0.11%
2,O=C(CSc1n[nH]c(-c2cccs2)n1)NC(=O)NC12CC3CC(CC(C3)C1)C2,-0.03%
3,CC1CC(C)CN(CCS(=O)(=O)c2ccc(Oc3ccc(S(=O)(=O)CCN4CC(C)CC(C)C4)cc3)cc2)C1 (centres undefined),-0.1%
4,CC1(C)N=C(SCC(=O)Nc2ccc(Br)cc2)C(c2ccccc2)=N1,2.4% (active)
5,CCSC1=NSC2=NC(=O)/C(=C\c3ccc(OC)cc3)C(=N)N12,0.04%
6,N#Cc1c2c(c(-n3ccnc3)n3c1nc1ccccc13)CCC2,0.17%
7,Oc1ccccc1-c1nc(CI)no1,0.03%
8,Cc1c(-c2nc3cnccn3c2NCc2ccc(F)cc2)cnn1C,-0.04%
9,Cc1c(CCC#N)c(-n2ccnc2)n2c(nc3ccccc32)c1C#N,-0.21%
10,CCSCCOC(=O)C1=C(C)NC2=C(C(=O)CC(c3ccccc3)C2)C1c1ccc(OC)cc1OC (centres undefined),2.28% (active)
11,O=C(CC(=O)c1ccccc1O)c1ccccc1,0.25%
12,O=C(CSc1nnc(Nc2ccccc2)s1)c1ccc(F)cc1,-0.08%
13,COC(=O)CSC1=C(C#N)C(c2ccccc2Cl)C(C(=O)Nc2ccccc2OC)=C(C)N1 (centres undefined),-0.06%
14,CCCCNc1ncc2c(n1)c(=O)c(C#N)c1[nH]c3ccccc3c(=O)n12,2.15% (active)
15,COc1cccc(-c2nc(C3CCCN(C(=O)CC(C)CC(=O)O)C3)n3ccccc23)c1 (centres undefined),0.94%
16,Nc1nnc(-c2ccc(Cn3c(-c4cncs4)nc4ccccc43)cc2)s1,0.1%
17,O=C(c1cnsc1)N1CCCC(c2ncncc2-c2ccncc2)C1 (centres undefined),0.35%
18,CCc1nn(CC(=O)NCc2cccs2)c(=O)c2cc3ccsc3n12,-0.13%
19,COc1ccc(C2CC(c3cccs3)=NN2c2ccccc2)cc1 (centres undefined),8.78% (active)
20,O=C1CCCC2=C1C(c1cccnc1)Nc1ccc3ncccc3c12 (centres undefined),-0.33%
21,CCOc1ccc(-n2nc(C(=O)Nc3ccccc3C(F)(F)F)c3ccccc3c2=O)cc1,-0.03%
22,CCOc1cc(OCC)cc(C(=O)Nc2cc3nn(-c4ccc(OC)cc4)nc3cc2C)c1,-0.15%
23,COc1cc(Cl)c(C)cc1NC(=O)CCNC(=O)Cn1cnc2sc3c(c2c1=O)CCCC3,-0.1%

row,Compound,normalized activity (activation)
1,O=C(Nc1ccccc1[N+](=O)[O-])c1cc(S(=O)(=O)Nc2cccc(F)c2)ccc1Cl,-0.02%
2,CCOC(=O)C1=C(C)N=c2s/c(=C\c3ccc(OCc4ccc([N+](=O)[O-])cc4)c(OC)c3)c(=O)n2C1c1ccc2c(c1)OCO2 (centres undefined),0.04%
3,O=C(c1nc2ccccc2s1)N1CCN(c2nc3ccccc3s2)CC1,0.01%
4,COc1cccc(C(=O)N2CCc3ccccc32)c1,0.05%
5,COc1ccc(NC(=O)c2sc3nc(-c4cccc([N+](=O)[O-])c4)cn3c2C)cc1,-0.14%
6,COCCNc1ncc(-c2cccs2)cn1,0.02%
7,O=C1CC(c2noc(-c3ccco3)n2)CN1c1ccccc1 (centres undefined),-0.17%
8,CCN(CC)c1ccc2nnc(CCC(=O)Nc3ccc(C(=O)OC)cc3)n2n1,0.06%
9,Cc1cccc2sc(NC(=O)c3ccc(S(=O)(=O)N4CC(C)CC(C)C4)cc3)nc12 (centres undefined),0.22%
10,O=C(O)COc1ccc(C2Nc3ccccc3S(=O)(=O)N2Cc2ccccc2)cc1 (centres undefined),-0.1%
11,COCCOC(=O)C1=C(C)NC2=C(C(=O)CC(c3ccccc3)C2)C1c1cc(OC)ccc1OC (centres undefined),0.27%
12,Cc1c(C(=O)N2CCOCC2)oc2c1-c1nn(CC(=O)NC(C)c3ccccc3)cc1CC2 (centres undefined),-0.04%
13,C[N+](C)(C)CCNC(=O)c1c(O)c2c([nH]c1=O)CCCC2,0.2%
14,CCCCSc1nnc2c(n1)OC(c1ccc(N(C)C)cc1)Nc1ccccc1-2 (centres undefined),0.3%
15,COC(=O)c1ccc2c(c1)N(Cc1c(C)noc1C)C(=O)C(F)(F)O2,0.09%
16,COc1ccc(/C=N/Nc2nc3nonc3nc2Nc2cccc(C)c2)cc1OC,-0.17%
17,CN(C)CCN(C)c1nc(C2COc3ccc(C(N)=O)cc3C2)nc2ccc(-c3cn[nH]c3)cc12 (centres undefined),1.23%
18,C=CCNC(=O)c1cc2c(=O)n3cccc(C)c3nc2n1C,0.17%
19,CC1=C(C(=O)Nc2cccc(C(=O)Nc3cccc(Cl)c3C)c2)SCCO1,-0.1%
20,Cc1ccc(-c2nnc3ccc(SCC(N)=O)nn23)cc1,0.47%
21,CC(C)CC(C(=O)NC1CCCC1)N(C(=O)c1snc(C(N)=O)c1N)C1CCCC1 (centres undefined),0.18%
22,O=C1NC(=O)C(=Cc2ccc(OC(=O)c3ccc(Cl)c(Cl)c3)cc2)C(=O)N1,0.22%
23,COc1ccc2c(c1)c(=O)c1ccccc1n2CC(=O)Nc1ccc(F)cc1,0%

row,Compound,normalized activity (activation)
1,CCOc1ccc2c(=O)c(Oc3ccccc3)c(C(F)(F)F)oc2c1C,0.9%
2,C#CCN(C)C(=O)c1c(C(F)(F)F)nc2c(OC)cccn12,1.94% (active)
3,Cc1cccc(OCCC(=O)NNC(=O)Cc2cccn2C)c1,-0.11%
4,O=C(Nc1ccc(N2CCOCC2)cc1)c1cccc(-n2nccc2NC(=O)C2CC2)c1,0.06%
5,Cc1ccccc1CNC(=O)c1ccccc1I,0.92%
6,Cc1nc2c(C(=O)N3CCCC3)cnn2c(C)c1Cc1ccccc1Cl,-0.09%
7,CCOC(=O)/C(C#N)=C/c1cc(C)n(-c2ccc(C(=O)OCC)cc2)c1C,-0.1% and -0.13%
8,Cc1c(C(=O)N2CCCC2)sc2ncn(CC(=O)N3CCCC3)c(=O)c12,0.33%
9,CC1=C(C#N)C(=O)N(CCCO)C(=O)/C1=C\c1ccc(-c2ccc(Cl)cc2)o1,-0.06%
10,CC(C)CNC(=O)c1ccccc1I,1.93% (active)
11,CC[N+](C)(CC)CCNC(=O)c1c(O)c2ccccc2[nH]c1=O,0.07%
12,CCOC(=O)CSc1nc2ccsc2c(=O)n1CCc1ccc(OC)c(OC)c1,0.46%
13,O=C(CSc1ncc(-c2ccccc2)[nH]1)Nc1ccc(Br)cc1,-0.02%
14,COCCCN1C(=O)C2C(C(=O)Nc3cccc(C)c3)C3C=CC2(O3)C1C(=O)NC1CCCC(C)C1C (centres undefined),0.2%
15,COc1cccc(C(=O)N2CCN(C(=O)c3cccc(OC)c3)CC2)c1,0%
16,Cc1sc2ncn3c(SCC(=O)N4CCc5ccccc54)nnc3c2c1C,-0.09%
17,Cc1cc(C)c2nc(N=C(N)N)nc(C)c2c1,1.86% (active)
18,O=C(NCCc1cccnc1)c1ccc2c(c1)CC(c1nc3ccc(-c4cn[nH]c4)cc3c(=O)[nH]1)CO2 (centres undefined),3.03% (active)
19,O=C(O)CSc1ccc2nnc(-c3ccc(F)cc3)n2n1,0.39%
20,Cc1cc(C(=O)C(=O)c2nccn2C)c(C)n1C,0.04%
21,CC(=O)c1cccc(-c2nc3ncnc(NCCOc4ccccc4)c3[nH]2)c1,0.01%
22,CN(C)c1ccc(C(c2nnnn2C(C)(C)C)N2CCN(Cc3ccccc3)CC2)cc1 (centres undefined),1.85% (active)
23,COc1ccc(NC(=S)C(=O)Nc2ccccc2)cc1,0.08%

row,Compound,normalized activity (activation)
1,COc1ccc(C2=NN(c3ccccc3)C(c3ccc(F)cc3)C2)cc1 (centres undefined),0.58%
2,O=c1c(NCCN2CCCCCC2)c(-c2ccc(Cl)cc2)c1=O,0%
3,CCOC(=O)/C(C#N)=C/c1ccc(N2CCCCC2)cc1,1.85% (active)
4,COc1cccc(NC(=O)CSc2ccc(Br)cc2)c1,0.07%
5,Nc1ccnc2cc(-c3ccccc3)nn12,-0.02%
6,CCn1c(=N)n(CC(=O)c2cccc(OC)c2)c2ccccc21,2.64% (active)
7,COc1ccc(S(=O)(=O)NCC(=O)Nc2cccc(Br)c2)cc1OC,-0.15%
8,C=CCN(C)C(=O)c1c(C(F)(F)F)nc2c(OC)cccn12,0.11%
9,O=C(Nc1ccc(I)cc1)OCCCc1ccccc1,0.21%
10,CCc1c(C)c(C#N)c2nc3ccccc3n2c1-n1ccnc1,2.07% (active)
11,CCC(c1nnnn1CCC(C)C)N1CCN(C(=O)c2ccco2)CC1 (centres undefined),2.16% (active)
12,COc1ccc(OC)c(C2Nc3cccc4cccc(c34)N2)c1,0.03%
13,O=C1C(=O)N(c2nc3ccccc3s2)C(c2ccc(O)cc2)/C1=C(\O)c1ccc(Cl)cc1 (centres undefined),-0.15%
14,CCSCCOC(=O)C1=C(C)NC2=C(C(=O)CC(c3ccccc3)C2)C1c1ccccc1 (centres undefined),0.61%
15,Cc1cccc(NC(=O)c2ccccc2Nc2ccc(S(=O)(=O)C(F)(F)F)cc2[N+](=O)[O-])c1,0.06%
16,COc1ccccc1NC(=O)c1c(C)nc(SCC(=O)c2ccccc2)c(C#N)c1-c1ccc(C)o1,-0.03%
17,CN(C)c1cccc(Nc2cc(C(=O)NC3CC3)c3ccccc3n2)c1,0.31%
18,Cc1ccc(Oc2ccc(N(C)C(=O)Nc3ccc(Cl)cc3)cc2)nn1,0.86%
19,CC(C)NCC(=O)N(c1ccccc1)N1CCOCC1,0.19%
20,CCC(C)(C)C(=O)Nc1ccc(S(N)(=O)=O)cc1,-0.09%
